In PubChem BioAssay (NCI):
About 83,000 compounds went through this panel and 20% of them were active in at least one assay; those are over-represented in the sample as a whole.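 Plates (96-well) were seeded with cells, treated with compound at one concentration, and incubated for 48 hours before percent growth was determined.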 Calls of active or inactive are those of the source. How the source made its calls: active means growth percent below 10; inactive means the rest.

test system: SF-268 CNS; assay: NCI-60 one-dose screen, 48 h (100 = growth as untreated, 0 = no growth, -100 = all killed); conditions: 10 µM unless noted

Row | SMILES | growth
1 | COc1ccc(N=C2CSc3nnc(-c4cc(F)c(Cl)cc4Cl)n3N2)cc1 | 7.12% (active)
2 | Nc1c(C(=O)Nc2cccc(Cl)c2)sc2nc3c(cc12)C(=O)CCC3 | 63.1% (inactive)
3 | COc1ccc(CNc2c3ccccc3nc3ccc(OC)cc23)cc1 | 40.2% (inactive)
4 | CCOC(=O)c1cc(C(=O)OCC)c(C)nc1C | 108% (inactive)
5 | NC(=O)N/N=C\c1ccc([N+](=O)[O-])o1 | 102% (inactive)
6 | Cc1ccc(NC(=O)c2sc3nc4c(cc3c2N)C(=O)CCC4)cc1Cl | 115% (inactive)
7 | COc1ccc(-n2c(COc3ccc(F)cc3)n[nH]c2=S)cc1 | 97.8% (inactive)
8 | COc1ccccc1-[n+]1cc(-c2ccc(-c3ccccc3)cc2)n2c1CCCCC2 | 21.2% (inactive)
9 | Nc1cc(C(=O)O)cc(C(=O)O)c1 | 115% (inactive)
10 | CN(C)c1nc(-c2cccs2)n2nc(-c3ccco3)cc2n1 | 104% (inactive)
11 | O=C(Nc1cccc(-n2ccc3c(NC(=O)c4ccccc4)nccc32)c1)c1ccc(N2CCOCC2)c(C(F)(F)F)c1 | 24.2% (inactive)
12 | CNC(=O)c1c(NC(=O)c2ccc(C(C)C)cc2)sc2c1CCC(=O)C2 | 15.3% (inactive)
13 | CC(CN1CCN(CC(C)Nc2ccnc3cc(Cl)ccc23)CC1)Nc1ccnc2cc(Cl)ccc12 (stereo unspecified) | 16.7% (inactive)
14 | Cc1c2c(cc3c1[nH]c1ccccc13)C=NCC2 | 95.5% (inactive)
15 | CC(C)c1ccc2c(c1)CCC1C2CCCC1(C)NCc1ccccc1 (stereo unspecified) | 79.2% (inactive)
16 | CC1(C)OC2OC3C(CN)OC(c4ccccc4)OC3C2O1 (stereo unspecified) | 93.2% (inactive)
